Shown are actives, neighbours in structure and some others; about 3.5% of the full set was active somewhere.
FBW7 act = human FBW7 E3 ligase activation, primary screen; normalized activity (activation), % at 26.1 µM; AID 1259310; AlphaScreen FBW7–phospho-cyclin E peptide binding, activator screen; 0.13% of 650,000 active; in the data active = normalized activity above about 1.9%;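 also: purified mutant Fbw7 with reduced substrate affinity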
Target sequence (Q969H0 whole entry, looked up): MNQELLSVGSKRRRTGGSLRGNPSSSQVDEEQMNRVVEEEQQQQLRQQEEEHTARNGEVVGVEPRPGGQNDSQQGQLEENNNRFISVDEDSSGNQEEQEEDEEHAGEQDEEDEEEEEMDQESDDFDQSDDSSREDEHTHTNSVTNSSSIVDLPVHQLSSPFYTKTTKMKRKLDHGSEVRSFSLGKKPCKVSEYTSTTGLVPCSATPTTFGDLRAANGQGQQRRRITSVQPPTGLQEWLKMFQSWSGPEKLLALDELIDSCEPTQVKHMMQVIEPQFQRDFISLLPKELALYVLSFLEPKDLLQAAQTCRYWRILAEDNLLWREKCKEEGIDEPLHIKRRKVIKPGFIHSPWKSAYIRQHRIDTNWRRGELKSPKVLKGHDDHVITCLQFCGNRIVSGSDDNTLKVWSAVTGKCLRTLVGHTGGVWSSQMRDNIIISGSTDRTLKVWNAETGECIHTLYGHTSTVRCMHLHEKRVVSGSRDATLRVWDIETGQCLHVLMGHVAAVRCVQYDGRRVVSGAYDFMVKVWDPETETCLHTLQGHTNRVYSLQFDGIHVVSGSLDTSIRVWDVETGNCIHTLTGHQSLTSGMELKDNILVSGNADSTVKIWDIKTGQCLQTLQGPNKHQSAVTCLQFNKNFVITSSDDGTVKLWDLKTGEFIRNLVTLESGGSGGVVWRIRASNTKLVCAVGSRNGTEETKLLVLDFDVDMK
TEAD-YAP block = TEAD-YAP interaction inhibition; HEK-TIYL cells, TEAD-Gal4/YAP UAS-luciferase luminescence; inhibition, % at 9.12 µM; 1.4% of 640,000 active; AID 1259422; in the data active = inhibition above about 32%
GPR151 activ = activators of human GPR151. Q8TDV0. PathHunter beta-arrestin GPR151 cells, luminescence. activation, % at 11.2 µM. 1% of 650,000 active. AID 1508602; in the data active = activation above about 4.9%
MITF inh = blocks human microphthalmia-associated transcription factor; AlphaScreen MITF homodimerization, bead proximity signal; O75030; inhibition, % at 2.6 µM; 0.91% of 650,000 active; AID 1259374; in the data active = inhibition above about 50%
Of the large screens only hits and unclear results are named; the others gave an inactive call.

Cc1cc(C)n(CCCNCC(O)COCc2ccccc2)n1 (configuration not stated)	none
O=C(CNC(=O)c1cccs1)NNC(=O)CN1CCCc2ccccc21	none
COc1cc(Br)c(C2CC(=O)Nc3ccc4ccccc4c32)cc1OC (configuration not stated)	none
COc1ccc(NS(=O)(=O)c2ccc(F)cc2)c(OC)c1	none
CCSCCOC(=O)C1=C(C)NC2=C(C(=O)C(C(=O)OC)C(C)C2)C1c1ccc(Cl)cc1 (configuration not stated)	none
CN1CCN(c2ncn(-c3ccc(Nc4nccc(-c5cc(F)cc(N6CCOCC6)c5)n4)cc3)n2)CC1	TEAD-YAP block 56
CC1CCc2c(sc3nc(CCl)[nH]c(=O)c23)C1 (configuration not stated)	none
COc1ccc2cc(-c3csc(N)n3)ccc2c1	TEAD-YAP block 32
Cc1cc(C(=O)N2CCC(c3nc(N4CCCCC4)ncc3-c3cc(C)no3)CC2)on1	none
COc1ccc(-c2cc(O)cc(O)c2)cc1	TEAD-YAP block 33.9
CSC1SC[C@H]2C(=O)N(C)[C@@H](C(C)C)C(=O)OC[C@@H](NC(=O)c3cnc4ccccc4n3)C(=O)N[C@@H](C)C(=O)N(C)[C@H]1C(=O)N(C)[C@@H](C(C)C)C(=O)OC[C@@H](NC(=O)c1cnc3ccccc3n1)C(=O)N[C@@H](C)C(=O)N2C (some centres not stated)	TEAD-YAP block 96
COc1cc(OC)cc(-c2nnc(SCC(=O)Nc3ccc([N+](=O)[O-])cc3OC)o2)c1	none
O=C(Cc1ccc(Br)cc1)N1CCC(c2nc3ccncc3c(=O)[nH]2)C1 (configuration not stated)	FBW7 act 2.3
NC(=O)c1cc([N+](=O)[O-])ccc1N1CCOCC1	none
Cc1ccc2nc(N3CCN(c4ccccc4)CC3)c3nncn3c2c1	none
Cc1cnc(NCc2ccc3c(c2)OCO3)nc1Nc1ccc2c(c1)OCO2	none
O=C(CN(Cc1ccc(Cl)cc1)S(=O)(=O)c1ccccc1)N1CCCC1	none
O=C1c2ccccc2C(=O)c2c1ccc(C(=O)OCC(=O)N1CCOCC1)c2[N+](=O)[O-]	MITF inh 58
CCN1CCN(C(=O)c2ccc(N3CC4CC(C3)c3cccc(=O)n3C4)c(NC(=O)c3ccc(OC)cc3)c2)CC1 (configuration not stated)	none
COc1ccc2nc(-c3ccc(N)cc3)[nH]c2c1	TEAD-YAP block 54
CCOc1ccc(CN2CCOc3ccc(CN4CCN(C(C)=O)CC4)cc3C2)cc1	TEAD-YAP block 37.5
c1cn(-c2ccc(Nc3nc(NCCN4CCOCC4)c4ncn(C5CCCCC5)c4n3)cc2)cn1	TEAD-YAP block 47
CCCCc1ccc(C(=O)Nc2cc3ccccc3oc2=O)cc1	TEAD-YAP block 55
C=C(C)CNC(=S)Nc1ccccn1	none
COc1ccc(/C=C/C(=O)Nc2ccccn2)cc1	TEAD-YAP block 47
CC1CCCCN1CCCNc1nc2ccccc2c2nc(-c3ccncc3)nn12 (configuration not stated)	TEAD-YAP block 80
CN(C)S(=O)(=O)N1CCC(Oc2ccc(C(=O)NC3CCCCC3)cc2)CC1	none
CN(C)S(=O)(=O)N1CCC(Oc2cccc(C(=O)NC3CCCCC3)c2)CC1	TEAD-YAP block 43
CC(C)OCc1cc(CN2CCN(C)CC2)c(O)c2ncccc12	MITF inh 93.5
CN(C)C(=O)Nc1ccc2nsnc2c1	none
Cn1nc(-c2ccc(OCC(=O)N3CCCCC3)cc2)c2ccccc2c1=O	TEAD-YAP block 52
Cc1cnc(Nc2ccc(C(F)(F)F)cc2)nc1Nc1ccc2c(c1)OCO2	none
CCCOc1ccc(S(=O)(=O)Nc2ccc3c(c2)N(C(=O)CC)CCC3)cc1	TEAD-YAP block 58
Cn1ncc2c(Nc3ccc(F)cc3)nc(N3CCN(c4ccccc4)CC3)nc21	none
O=C(/C=C/Nc1ccc(F)cc1F)c1ccccc1	TEAD-YAP block 83.9
CN1CCN(C(=O)c2ccc(-c3nc(NCCOc4ccccc4)c4ncn(-c5ccccc5)c4n3)cc2)CC1	none
CCC(=O)NNC(=O)CSc1nc2cc3c(cc2cc1CC)OCCO3	none
N#Cc1c(NC(=O)COc2cccc3ccccc23)sc2c1CCCC2	FBW7 act 2.0
O=C1C(c2ccccc2)N(c2ccc(Br)cc2)C(=O)N1c1ccc(Br)cc1 (configuration not stated)	none (no result: FBW7 act, TEAD-YAP block)
COc1cc(/C=N/O)ccc1OCc1ccccc1F	TEAD-YAP block 38
Brc1ccc(CN2CCN(Cc3ccc4c(c3)OCO4)CC2)s1	none
Cc1ccccc1/C=C1\SC(=Nc2ccccc2Cl)NC1=O	TEAD-YAP block 45
COc1ccc(-c2c(Nc3ccc(F)c(Cl)c3)c(=O)c2=O)cc1	MITF inh 72
CCCCOc1ccc(C(=O)NC(=S)Nc2ccccn2)cc1	none
Cc1cc(C(=O)N(CCn2cccn2)c2nc3c(F)cccc3s2)on1	none
CC12CN(CO)CC(C)(CN(Cc3ccccc3)C1)C2=O	FBW7 act 2.6
CC(=O)NC(c1cccc(Cl)c1)c1cc(Cl)c2cccnc2c1O (configuration not stated)	TEAD-YAP block 35.8
N#Cc1c(NC(=O)Cc2ccccc2)sc2c1CCC2	none
O=C(Cn1cnc2ccccc2c1=O)NCCC(=O)N1CCOCC1	none
COc1ccc2c(c1)CC(C(=O)Nc1ccc(-c3cn[nH]c3)cc1C(=O)NCC#N)CO2 (configuration not stated)	FBW7 act 20
Cc1ccc(S(=O)(=O)Nc2nc(O)c(C3=c4cc([N+](=O)[O-])ccc4=NC3=O)s2)cc1	none
COc1cc(C(=O)Nc2sc3c(c2C#N)CCC(C)C3)cc(OC)c1OC (configuration not stated)	none
COC(=O)c1ccc(-c2csc(NC(=O)c3ccccc3NS(=O)(=O)c3ccc(C)cc3)n2)cc1	none
COc1ccc(C2=NN(C(=O)c3cc(OC)c(OC)c(OC)c3)C(c3ccc(F)cc3)C2)cc1OC (configuration not stated)	TEAD-YAP block 49.5
COc1ccc(NCc2ccc(C(=O)O)o2)cc1	none
O=S(=O)(N/N=C1\CC(c2ccccc2)Oc2ccccc21)c1ccccc1 (configuration not stated)	FBW7 act 2.7
COc1ccc2nc(NC(=O)c3sc4nc(C)ccc4c3N)sc2c1	TEAD-YAP block 39
Cc1nc2c(c(C)nn2C(C)(C)C)c(C)c1CCC(=O)N1CCCCC1	TEAD-YAP block 35
O=c1ccn(C2OC(COc3ccc([N+](=O)[O-])cc3)C(O)C2O)c(=O)[nH]1 (configuration not stated)	none
COc1ccc(S(=O)(=O)Oc2ccccc2NC(C)=O)cc1C	TEAD-YAP block 45
COCC1CCCCN1Cc1nc(-c2ccc(OC)c(OC)c2OC)no1 (configuration not stated)	none
O=C(Nc1ccc(Cl)c(Cl)c1)c1ccc(F)c(S(=O)(=O)N2CCN(C3CCCCC3)CC2)c1	none
COCCN1C(C)=CC(=C2C(=O)NC(=S)NC2=O)C=C1C(F)(F)F	TEAD-YAP block 45
Cc1ccc2nc(-c3ccccn3)[nH]c2c1	TEAD-YAP block 64.2
Cc1cc(C(=O)CSc2nnc(-c3cccs3)o2)c(C)n1CC1CCCO1 (configuration not stated)	none
